{"source": "the supplement of paper PMC8728848", "assay_in_all_cases": "glycan array binding signal (z-score within array); higher = stronger binding", "details_in_all_cases": "glycan notation: IUPAC condensed, linker removed", "key": {"[1]": {"target": "Fuc(a1-2)Gal(b1-3)[Fuc(a1-4)]GlcNAc(b1-2)Man(a1-3)[Fuc(a1-2)Gal(b1-3)[Fuc(a1-4)]GlcNAc(b1-2)Man(a1-6)]Man(b1-4)GlcNAc(b1-4)GlcNAc", "procedure,_shortened": "(§1)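 Glycan array binding is given as a within-array Z-score, which can be read as non-binding when negative. The arrays, 3228 of them, came from the Consortium for Functional Glycomics database and were retained only where the protein sequence was available. Z-scores were averaged across arrays of the same protein sequence at different concentrations or buffers and across linkers.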"}, "Fuc(a1-2)Gal(b1-4)Glc6S": {"target": "Fuc(a1-2)Gal(b1-4)Glc6S", "procedure,_shortened": "as §1"}, "[2]": {"target": "Fuc(a1-2)Gal(b1-4)GlcNAc(b1-2)[Fuc(a1-2)Gal(b1-4)GlcNAc(b1-4)]Man(a1-3)[Fuc(a1-2)Gal(b1-4)GlcNAc(b1-2)Man(a1-6)]Man(b1-4)GlcNAc(b1-4)GlcNAc", "procedure,_shortened": "as §1"}, "[3]": {"target": "Fuc(a1-2)Gal(b1-4)GlcNAc6S", "procedure,_shortened": "as §1"}, "[4]": {"target": "Fuc(a1-2)[GalNAc(a1-3)]Gal(b1-4)GlcNAc(b1-2)Man(a1-3)[Fuc(a1-2)[GalNAc(a1-3)]Gal(b1-4)GlcNAc(b1-2)Man(a1-6)]Man(b1-4)GlcNAc(b1-4)GlcNAc", "procedure,_shortened": "as §1"}, "[5]": {"target": "Fuc(a1-2)[GalNAc(a1-4)]Gal(b1-4)GlcNAc", "procedure,_shortened": "as §1"}, "[6]": {"target": "Fuc(a1-3)[Gal(b1-4)]Glc6S", "procedure,_shortened": "as §1"}, "[7]": {"target": "Fuc(a1-3)[Gal3S(b1-4)]GlcNAc", "procedure,_shortened": "as §1"}, "[8]": {"target": "Gal(a1-3)Gal(b1-4)[Fuc(a1-3)]GlcNAc(b1-2)Man(a1-3)[Gal(a1-3)Gal(b1-4)[Fuc(a1-3)]GlcNAc(b1-2)Man(a1-6)]Man(b1-4)GlcNAc(b1-4)GlcNAc", "procedure,_shortened": "as §1"}, "Gal(a1-4)GlcNAc": {"target": "Gal(a1-4)GlcNAc", "procedure,_shortened": "as §1"}, "[9]": {"target": "Gal(b1-3)GalNAc(b1-3)Gal(a1-4)Gal(b1-4)Glc", "procedure,_shortened": "as §1"}, "[10]": {"target": "Gal(b1-3)GalNAc(b1-4)Gal(b1-4)Glc", "procedure,_shortened": "as §1"}, "[11]": {"target": "Gal(b1-3)GlcNAc(b1-3)Gal(b1-4)[Fuc(a1-3)]GlcNAc(b1-6)[Gal(b1-3)GlcNAc(b1-3)]Gal(b1-4)Glc", "procedure,_shortened": "as §1"}, "[12]": {"target": "Gal(b1-4)GlcNAc(b1-3)Gal(b1-4)[Fuc(a1-3)]GlcNAc(b1-3)Gal(b1-4)[Fuc(a1-3)]GlcNAc", "procedure,_shortened": "as §1"}, "[13]": {"target": "Gal(b1-4)GlcNAc(b1-6)[Gal(b1-3)]GalNAc", "procedure,_shortened": "as §1"}, "Gal3S(b1-4)GlcNAc": {"target": "Gal3S(b1-4)GlcNAc", "procedure,_shortened": "as §1"}, "[14]": {"target": "Gal3S(b1-4)[Fuc(a1-3)]Glc", "procedure,_shortened": "as §1"}, "[15]": {"target": "Gal3S(b1-4)[Fuc(a1-3)]Glc6S", "procedure,_shortened": "as §1"}, "Gal6S(b1-4)Glc": {"target": "Gal6S(b1-4)Glc", "procedure,_shortened": "as §1"}, "[16]": {"target": "GalNAc(a1-3)GalNAc(b1-3)Gal(a1-4)Gal(b1-4)GlcNAc", "procedure,_shortened": "as §1"}, "GalNAc3S(b1-4)GlcNAc": {"target": "GalNAc3S(b1-4)GlcNAc", "procedure,_shortened": "as §1"}, "[17]": {"target": "Glc(a1-4)Glc(a1-4)Glc(a1-4)Glc", "procedure,_shortened": "as §1"}, "Glc(b1-4)Glc": {"target": "Glc(b1-4)Glc", "procedure,_shortened": "as §1"}, "[18]": {"target": "GlcNAc(a1-4)Gal(b1-4)GlcNAc(b1-3)Gal(b1-4)GlcNAc(b1-3)Gal(b1-4)GlcNAc", "procedure,_shortened": "as §1"}, "[19]": {"target": "GlcNAc(b1-2)[GlcNAc(b1-4)]Man(a1-3)[GlcNAc(b1-4)][GlcNAc(b1-2)Man(a1-6)]Man(b1-4)GlcNAc(b1-4)GlcNAc", "procedure,_shortened": "as §1"}, "[20]": {"target": "GlcNAc(b1-4)GlcNAc(b1-4)GlcNAc", "procedure,_shortened": "as §1"}, "[21]": {"target": "GlcNAc(b1-4)GlcNAc(b1-4)GlcNAc(b1-4)GlcNAc(b1-4)GlcNAc", "procedure,_shortened": "as §1"}, "[22]": {"target": "GlcNAc(b1-4)GlcNAc(b1-4)GlcNAc(b1-4)GlcNAc(b1-4)GlcNAc(b1-4)GlcNAc", "procedure,_shortened": "as §1"}, "[23]": {"target": "GlcNAc(b1-6)Gal(b1-4)GlcNAc", "procedure,_shortened": "as §1"}, "[24]": {"target": "GlcNAc6S(b1-3)Gal(b1-4)GlcNAc", "procedure,_shortened": "as §1"}, "Man(a1-3)[Man(a1-6)]Man": {"target": "Man(a1-3)[Man(a1-6)]Man", "procedure,_shortened": "as §1"}, "[25]": {"target": "Man(a1-3)[Man(a1-6)]Man(b1-4)GlcNAc(b1-4)GlcNAc", "procedure,_shortened": "as §1"}, "[26]": {"target": "Neu5Ac(a2-3)Gal(b1-3)GalNAc(b1-4)[Neu5Ac(a2-3)]Gal(b1-4)Glc", "procedure,_shortened": "as §1"}, "[27]": {"target": "Neu5Ac(a2-3)Gal(b1-3)GlcNAc", "procedure,_shortened": "as §1"}, "[28]": {"target": "Neu5Ac(a2-3)Gal(b1-4)GlcNAc(b1-2)Man(a1-3)[GlcNAc(b1-2)Man(b1-4)GlcNAc(b1-2)Man(a1-6)]Man(b1-4)GlcNAc(b1-4)GlcNAc", "procedure,_shortened": "as §1"}, "[29]": {"target": "Neu5Ac(a2-3)Gal(b1-4)[Fuc(a1-3)]GlcNAc", "procedure,_shortened": "as §1"}, "[30]": {"target": "Neu5Ac(a2-6)Gal(b1-4)GlcNAc(b1-2)Man(a1-3)Man(b1-4)GlcNAc(b1-4)GlcNAc", "procedure,_shortened": "as §1"}, "[31]": {"target": "Neu5Ac(a2-6)Gal(b1-4)GlcNAc(b1-2)Man(a1-6)[Gal(b1-4)GlcNAc(b1-2)Man(a1-3)]Man(b1-4)GlcNAc(b1-4)GlcNAc", "procedure,_shortened": "as §1"}, "[32]": {"target": "Neu5Ac(a2-6)GlcNAc(b1-4)GlcNAc(b1-4)GlcNAc", "procedure,_shortened": "as §1"}, "[33]": {"target": "Neu5Ac(a2-8)Neu5Ac(a2-8)Neu5Ac", "procedure,_shortened": "as §1"}, "Neu5Gc(a2-3)Gal(b1-4)Glc": {"target": "Neu5Gc(a2-3)Gal(b1-4)Glc", "procedure,_shortened": "as §1"}}, "note": "The sample as a whole holds a higher share of the strongest signals than the screen did."}
{"binder": "CIH1 (Colletotrichum higginsianum) (protein) LPQATPTTPTPTSASAAATISATSSPTCSPGPVIDYTVVSGDTLTIISQRFSSGICNIADASGITNPNFLSLGQVLQVPTYVCTPDNTSCLAKEGSDTCVEGGPATHTIVAGDTFFLVAQSLGLDVNALLAANEGVDPLLLQIGDVINIPVC", "values": [{"measurement": "glycan array binding signal (z-score)", "setting": "[1]", "result": 0.015}, {"measurement": "glycan array binding signal (z-score)", "setting": "Fuc(a1-2)Gal(b1-4)Glc6S", "result": -0.071}, {"measurement": "glycan array binding signal (z-score)", "setting": "[2]", "result": -0.061}, {"measurement": "glycan array binding signal (z-score)", "setting": "[3]", "result": 0.014}, {"measurement": "glycan array binding signal (z-score)", "setting": "[4]", "result": -0.074}, {"measurement": "glycan array binding signal (z-score)", "setting": "[5]", "result": -0.071}, {"measurement": "glycan array binding signal (z-score)", "setting": "[6]", "result": -0.072}, {"measurement": "glycan array binding signal (z-score)", "setting": "[7]", "result": -0.065}, {"measurement": "glycan array binding signal (z-score)", "setting": "[8]", "result": 0.011}, {"measurement": "glycan array binding signal (z-score)", "setting": "Gal(a1-4)GlcNAc", "result": -0.052}, {"measurement": "glycan array binding signal (z-score)", "setting": "[9]", "result": -0.071}, {"measurement": "glycan array binding signal (z-score)", "setting": "[10]", "result": -0.063}, {"measurement": "glycan array binding signal (z-score)", "setting": "[11]", "result": -0.057}, {"measurement": "glycan array binding signal (z-score)", "setting": "[12]", "result": -0.079}, {"measurement": "glycan array binding signal (z-score)", "setting": "[13]", "result": -0.072}, {"measurement": "glycan array binding signal (z-score)", "setting": "Gal3S(b1-4)GlcNAc", "result": -0.067}, {"measurement": "glycan array binding signal (z-score)", "setting": "[14]", "result": -0.081}, {"measurement": "glycan array binding signal (z-score)", "setting": "[15]", "result": 0.006}, {"measurement": "glycan array binding signal (z-score)", "setting": "Gal6S(b1-4)Glc", "result": -0.079}, {"measurement": "glycan array binding signal (z-score)", "setting": "[16]", "result": -0.066}, {"measurement": "glycan array binding signal (z-score)", "setting": "GalNAc3S(b1-4)GlcNAc", "result": -0.066}, {"measurement": "glycan array binding signal (z-score)", "setting": "[17]", "result": -0.047}, {"measurement": "glycan array binding signal (z-score)", "setting": "Glc(b1-4)Glc", "result": -0.046}, {"measurement": "glycan array binding signal (z-score)", "setting": "[18]", "result": -0.08}, {"measurement": "glycan array binding signal (z-score)", "setting": "[19]", "result": -0.065}, {"measurement": "glycan array binding signal (z-score)", "setting": "[20]", "result": 2.91}, {"measurement": "glycan array binding signal (z-score)", "setting": "[21]", "result": 9.28}, {"measurement": "glycan array binding signal (z-score)", "setting": "[22]", "result": 20}, {"measurement": "glycan array binding signal (z-score)", "setting": "[23]", "result": -0.073}, {"measurement": "glycan array binding signal (z-score)", "setting": "[24]", "result": -0.055}, {"measurement": "glycan array binding signal (z-score)", "setting": "Man(a1-3)[Man(a1-6)]Man", "result": -0.045}, {"measurement": "glycan array binding signal (z-score)", "setting": "[25]", "result": -0.069}, {"measurement": "glycan array binding signal (z-score)", "setting": "[26]", "result": -0.055}, {"measurement": "glycan array binding signal (z-score)", "setting": "[27]", "result": -0.05}, {"measurement": "glycan array binding signal (z-score)", "setting": "[28]", "result": -0.08}, {"measurement": "glycan array binding signal (z-score)", "setting": "[29]", "result": -0.069}, {"measurement": "glycan array binding signal (z-score)", "setting": "[30]", "result": -0.004}, {"measurement": "glycan array binding signal (z-score)", "setting": "[31]", "result": -0.069}, {"measurement": "glycan array binding signal (z-score)", "setting": "[32]", "result": -0.004}, {"measurement": "glycan array binding signal (z-score)", "setting": "[33]", "result": -0.065}, {"measurement": "glycan array binding signal (z-score)", "setting": "Neu5Gc(a2-3)Gal(b1-4)Glc", "result": -0.081}]}
